Laboratory results from ChEMBL document CHEMBL2218924, “A broad activity screen in support of a chemogenomic map for kinase signalling research and drug discovery” (Biochem J, 2013).

The compounds below were run against T1, Serine/threonine-protein kinase Sgk3 (Homo sapiens) (UniProt Q96BR1). Settings: at 10 µM.
T1 sequence (whole entry): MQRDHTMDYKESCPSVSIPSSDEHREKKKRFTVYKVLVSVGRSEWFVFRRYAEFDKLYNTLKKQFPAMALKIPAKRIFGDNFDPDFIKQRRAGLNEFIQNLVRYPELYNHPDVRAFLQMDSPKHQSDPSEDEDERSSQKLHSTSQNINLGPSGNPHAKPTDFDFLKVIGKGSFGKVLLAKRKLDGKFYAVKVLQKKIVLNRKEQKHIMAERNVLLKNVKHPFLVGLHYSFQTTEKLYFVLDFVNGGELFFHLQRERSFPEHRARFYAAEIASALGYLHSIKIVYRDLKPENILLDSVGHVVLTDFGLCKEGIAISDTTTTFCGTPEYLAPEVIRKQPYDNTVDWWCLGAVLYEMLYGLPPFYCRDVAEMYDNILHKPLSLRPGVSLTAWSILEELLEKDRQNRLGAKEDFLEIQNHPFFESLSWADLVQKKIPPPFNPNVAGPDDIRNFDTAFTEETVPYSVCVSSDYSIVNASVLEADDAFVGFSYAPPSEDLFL

Row | SMILES | residual activity
1 | COc1ccc2c(c[n+](C)c3c4cc5c(cc4ccc23)OCO5)c1OC | 79%
2 | O=C1NC(=O)c2c1c1c3ccccc3n3c1c1c2c2ccccc2n1C1CCC3O1 | 80%
3 | COc1ccc2c(c1)/C(=C/c1cnc[nH]1)C(=O)N2 | 53%
4 | c1cc(-c2cnn3cc(-c4ccc(OCCN5CCCCC5)cc4)cnc23)ccn1 | 78%

The compounds below were run against Serine/threonine-protein kinase SIK1 (Homo sapiens) (UniProt P57059). Settings: at 1 µM.
Serine/threonine-protein kinase SIK1 (Homo sapiens), sequence (P57059 whole entry): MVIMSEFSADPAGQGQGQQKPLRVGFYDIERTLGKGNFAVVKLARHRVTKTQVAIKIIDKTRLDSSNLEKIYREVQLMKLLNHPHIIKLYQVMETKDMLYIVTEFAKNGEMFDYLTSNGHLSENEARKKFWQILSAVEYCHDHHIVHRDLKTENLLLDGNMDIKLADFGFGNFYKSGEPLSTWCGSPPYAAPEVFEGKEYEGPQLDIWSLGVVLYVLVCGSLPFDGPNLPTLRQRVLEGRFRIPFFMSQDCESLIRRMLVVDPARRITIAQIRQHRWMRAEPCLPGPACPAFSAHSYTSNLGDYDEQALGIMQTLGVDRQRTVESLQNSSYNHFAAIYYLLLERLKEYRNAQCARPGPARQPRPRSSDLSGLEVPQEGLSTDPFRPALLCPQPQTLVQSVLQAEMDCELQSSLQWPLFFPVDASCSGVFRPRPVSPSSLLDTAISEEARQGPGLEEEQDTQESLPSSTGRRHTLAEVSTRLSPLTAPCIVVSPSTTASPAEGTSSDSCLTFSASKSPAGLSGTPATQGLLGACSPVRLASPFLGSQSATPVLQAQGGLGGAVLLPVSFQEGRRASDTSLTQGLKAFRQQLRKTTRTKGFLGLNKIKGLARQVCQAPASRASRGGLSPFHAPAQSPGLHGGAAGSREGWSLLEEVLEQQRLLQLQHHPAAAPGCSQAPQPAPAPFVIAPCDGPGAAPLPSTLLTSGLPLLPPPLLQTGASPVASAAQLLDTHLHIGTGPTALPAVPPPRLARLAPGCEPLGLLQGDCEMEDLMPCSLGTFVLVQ

Row | SMILES | residual activity
5 | COc1ccc2c(c[n+](C)c3c4cc5c(cc4ccc23)OCO5)c1OC | 92%
6 | O=C1NC(=O)c2c1c1c3ccccc3n3c1c1c2c2ccccc2n1C1CCC3O1 | 123%
7 | COc1ccc2c(c1)/C(=C/c1cnc[nH]1)C(=O)N2 | 145%
8 | c1cc(-c2cnn3cc(-c4ccc(OCCN5CCCCC5)cc4)cnc23)ccn1 | 43%

These compounds were tested against Serine/threonine-protein kinase SIK1 (Homo sapiens) (UniProt P57059). Settings: at 10 µM.

Row | SMILES | residual activity
9 | O=C1NC(=O)c2c1c1c3ccccc3n3c1c1c2c2ccccc2n1C1CCC3O1 | 74%
10 | COc1ccc2c(c1)/C(=C/c1cnc[nH]1)C(=O)N2 | 48%
11 | c1cc(-c2cnn3cc(-c4ccc(OCCN5CCCCC5)cc4)cnc23)ccn1 | 9%
